# In a collection of fitness landscapes (doi:10.1016/j.celrep.2020.107928):
# Over roughly 81,000 sequences, “one-hybrid fitness for binding parS DNA” has its median near -0.17; the highest 2% begin near 0.51. This is one part of a sample in which the highest values are shown more often than they occur.
# B1: Caulobacter ParB omega fusion; a variant is named by its letters at X, in order, B8GW30 (parent)
# chain: MESVVVGEPGMSEGRRGLGRGLSALLGEVDAAPAQAPGEQLGGSREAPIEILQRNPDQPRRTFREEDLEDLSNSIREKGVLQPILVRPSPDTAGEYQIVAGERAWRAAQRAGLKTVPIMVRELDDLAVLEIGIIENVQRADLNVLEEALSYKVLMEKFERTQENIAQTIGKSXSHVANXMRLLXLPDEVQSYLVSGELTAXHARAIAAAADPVALAKQIIEGGLSVRETEALARKAPNLSAGKSKGGRPPRVKDTDTQALESDLSSVLGLDVSIDHRGSTGTLTITYATLEQLDDLCNRLTRGI
# Variants of: B1
# Assay: one-hybrid fitness for binding parS DNA (scaled: cognate 1, non-cognate 0); higher = stronger binding
# Conditions: with parS DNA site
# Method in brief: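 On M9-minus-histidine containing 0.1 mM IPTG and 5 mM 3-AT, E. coli USO cells with a HIS3 reporter, site 19 bp from the promoter, grew 48 hours at 37°C to select Caulobacter ParB libraries randomised at four specificity codons. Plasmids from before and after were Illumina-sequenced, with three replicate libraries pooled and variants under 10 reads left out. Fitness is the log change in variant-to-wild-type read ratio, rescaled against cognate and non-cognate.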
row,Variant,one-hybrid fitness for binding parS DNA
1,RVIF,≤ 0.2
2,RVPK,≤ 0.2
3,RVPT,0.529
4,RVIT,0.703
5,RVPM,≤ 0.2
6,RVIQ,≤ 0.2
7,CFTG,≤ 0.2
8,TTVP,≤ 0.2
9,PCIV,≤ 0.2
10,RNDA,0.354
11,RNQA,0.489
12,RNRA,0.534
13,RNNA,0.529
14,RNWA,0.294
15,RNVA,0.312
16,RNSA,0.495
17,RNYA,0.467
18,RNKA,0.541
19,CRFC,≤ 0.2
20,AKST,≤ 0.2
21,DDYL,≤ 0.2
22,DYFD,≤ 0.2
23,RYQR,≤ 0.2
24,QVQY,≤ 0.2
25,RMTI,≤ 0.2
26,KKRY,≤ 0.2

row,Variant,one-hybrid fitness for binding parS DNA
1,IVRC,≤ 0.2
2,DLVM,≤ 0.2
3,RNDK,≤ 0.2
4,RNDG,0.679
5,RNNN,0.385
6,RNNG,0.948
7,RNNH,≤ 0.2
8,RNDM,≤ 0.2
9,LLYC,≤ 0.2
10,DVVM,≤ 0.2
11,PAYG,≤ 0.2
12,PDSP,≤ 0.2
13,THIF,≤ 0.2
14,ESHS,≤ 0.2
15,VADN,≤ 0.2
16,RMHD,≤ 0.2
17,RFHP,≤ 0.2
18,RFHH,≤ 0.2
19,RMHN,0.482
20,RCHS,0.953
21,RMHS,0.979
22,RKHS,0.832
23,RKHD,≤ 0.2
24,RKHN,0.375
25,RPHS,≤ 0.2
26,RFHS,0.996

row,Variant,one-hybrid fitness for binding parS DNA
1,RCHD,≤ 0.2
2,SNSI,≤ 0.2
3,KYKR,≤ 0.2
4,WCAL,≤ 0.2
5,YGRT,≤ 0.2
6,RSHP,≤ 0.2
7,RAHS,0.985
8,RAHD,≤ 0.2
9,RSHS,1
10,RSHH,≤ 0.2
11,RAHN,0.481
12,WEGR,≤ 0.2
13,ADSS,≤ 0.2
14,ALSE,≤ 0.2
15,KLGY,≤ 0.2
16,RVFS,1.03
17,RVAN,0.452
18,RVFN,0.399
19,RVFD,≤ 0.2
20,RVAS,1.01
21,RVAH,0.225
22,PPTK,≤ 0.2
23,IPLI,≤ 0.2
24,QGDC,≤ 0.2
25,PYSF,≤ 0.2
26,RMYW,0.216

row,Variant,one-hybrid fitness for binding parS DNA
1,RMRW,0.586
2,RMVW,0.23
3,RCKW,0.367
4,RMKW,0.694
5,RMDW,≤ 0.2
6,MALS,≤ 0.2
7,IADM,≤ 0.2
8,HDPK,≤ 0.2
9,FDHR,≤ 0.2
10,TTAR,≤ 0.2
11,QWPT,≤ 0.2
12,QFYR,≤ 0.2
13,VGKG,≤ 0.2
14,NTRA,≤ 0.2
15,DTRA,≤ 0.2
16,ATYA,≤ 0.2
17,DTYA,≤ 0.2
18,RTRA,0.794
19,RTYA,0.606
20,NWKG,≤ 0.2
21,RVDE,≤ 0.2
22,TNYG,≤ 0.2
23,PHTE,≤ 0.2
24,MVER,≤ 0.2
25,GAIS,≤ 0.2
26,VHEV,≤ 0.2

row,Variant,one-hybrid fitness for binding parS DNA
1,RCRG,0.927
2,RPYG,≤ 0.2
3,RCYG,1.04
4,RPRG,≤ 0.2
5,RSRG,0.965
6,RDRG,≤ 0.2
7,RERG,0.388
8,RSRR,≤ 0.2
9,RDYG,≤ 0.2
10,EMQT,≤ 0.2
11,RTTM,0.316
12,HGTT,≤ 0.2
13,LGRI,≤ 0.2
14,DCMT,≤ 0.2
15,VQTR,≤ 0.2
16,RYCQ,≤ 0.2
17,RYWT,0.787
18,RYWD,≤ 0.2
19,RYGY,0.42
20,RYGT,0.853
21,RYWP,≤ 0.2
22,RYCK,≤ 0.2
23,RYYT,0.876
24,RYYK,≤ 0.2
25,RYYF,0.22
26,RYGK,≤ 0.2

row,Variant,one-hybrid fitness for binding parS DNA
1,RYCT,0.852
2,TIPF,≤ 0.2
3,GWDS,≤ 0.2
4,DNAI,≤ 0.2
5,LTPR,≤ 0.2
6,DAHI,≤ 0.2
7,KFDS,≤ 0.2
8,TQIL,≤ 0.2
9,VNDP,0.246
10,RYNT,0.819
11,RYRQ,≤ 0.2
12,RYNE,≤ 0.2
13,RYLT,0.911
14,RYNQ,≤ 0.2
15,RYRT,0.737
16,RYLP,≤ 0.2
17,RYST,0.862
18,RYSM,0.302
19,RYRF,≤ 0.2
20,RYLN,0.396
21,RYSQ,≤ 0.2
22,DRTC,≤ 0.2
23,SSMT,≤ 0.2
24,KHMR,≤ 0.2
25,VHNS,≤ 0.2
26,QCGM,≤ 0.2

row,Variant,one-hybrid fitness for binding parS DNA
1,MVQC,≤ 0.2
2,PQQE,≤ 0.2
3,MRLA,≤ 0.2
4,PVER,≤ 0.2
5,RYHP,≤ 0.2
6,RYQQ,≤ 0.2
7,RYHH,0.213
8,RYQT,0.853
9,RYDT,0.79
10,RYQY,0.422
11,RYDF,≤ 0.2
12,RYDR,≤ 0.2
13,RYHT,0.889
14,VVQF,≤ 0.2
15,QNYM,≤ 0.2
16,DLKH,≤ 0.2
17,LLYM,≤ 0.2
18,LLNS,≤ 0.2
19,QAGT,≤ 0.2
20,RTIT,0.813
21,RTPT,0.558
22,RTPY,0.221
23,RTIN,0.355
24,RTID,0.203
25,RTPD,≤ 0.2
26,PDAC,≤ 0.2

row,Variant,one-hybrid fitness for binding parS DNA
1,RTWY,0.521
2,RAWY,0.512
3,RCWY,0.513
4,RPWY,≤ 0.2
5,RSWY,0.422
6,IEES,≤ 0.2
7,IWRM,≤ 0.2
8,RRIW,≤ 0.2
9,VLVG,≤ 0.2
10,RWLK,≤ 0.2
11,RWPC,0.337
12,RWLC,0.658
13,RWHC,0.733
14,RWHY,0.275
15,RWHQ,≤ 0.2
16,RWGN,≤ 0.2
17,RWGK,≤ 0.2
18,RWGC,0.61
19,RWIC,0.521
20,RWLM,≤ 0.2
21,RWIN,≤ 0.2
